About 1,100 (44%) of roughly 2,500 compounds were called active. The set was probably picked from earlier hits. This is one part of the list. Unmarked numbers belong to inactive results.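 How the source made its calls: active means inhibition above 50% at 4 µM in the single-point screen; inactive means inhibition of 50% or less.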

A short description of the assay: blockers of TNF-a NF-kB luciferase induction – cell-based, HEK293T NF-kB-Luc, luminescence, selectivity assay for NOD1/NOD2 signaling inhibitor project, primary screen (AID 1852). Particulars: TNF-a induced, 14 h, at 4 µM, hits give high values.
For `Cc1nc(N2CCN(c3ccccn3)CC2)c2c(C)c(C(=O)N3CCN(c4ccccc4F)CC3)sc2n1`, the inhibition was -27.6%. Regarding `CC(C)(C)OC(=O)N[C@@H](Cc1ccccc1)c1nnc(S(=O)(=O)Cc2cccc(F)c2)o1`, the inhibition is -10.8%.

Turning to `COc1ccc(-c2csc3nc(-c4ccccc4OC)oc(=O)c23)cc1`, the inhibition is 12.5%. The figure for `CCc1ccc(OCC(=O)Nc2ccc(-c3cc4ccccc4oc3=O)c(OC)c2)cc1` is 51.2% (active); for `Cc1ccc(C(C)NC(=S)NC2CCCCC2)cc1C` (centres undefined) it is 24.8%. The figure for `CC(=O)NC(c1ccc(Cl)cc1Cl)c1ccc2cccnc2c1O` (centres undefined) is 15.6%; for `CCOc1ccc(Nc2nc(N)nc(CCl)n2)cc1` it is 65.6% (active). `COc1ccc(NC(=O)Cn2nnc(-c3ccccc3NS(=O)(=O)c3ccc(OC)cc3)n2)cc1`: the inhibition was 70.7% (active).

`O=C(Nc1ccc(Cl)cn1)c1ccc(Br)c(S(=O)(=O)N2CCCCC2)c1`: the inhibition was 39.5%. Turning to `Cc1ccc(S(=O)(=O)Nc2cc(C(C(=O)OC(C)C)C(=O)C(F)(F)F)c(O)c3ccccc23)c(C)c1` (centres undefined), the inhibition was 72% (active). Take `Cc1nc2ccc(NS(=O)(=O)c3ccc4c(c3)OCCO4)cc2s1`: the inhibition was 72.1% (active).

For `CC(C)c1ccc(S(=O)(=O)/N=C2/C=C(Sc3ncn[nH]3)C(=O)c3ccccc32)cc1`, the inhibition was 84.1% (active). With `COc1ccc(C(=O)c2c(C(F)(F)F)oc3c2C(=O)c2ccccc2C3=O)cc1`, the inhibition is 100% (active). Take `Cc1ccc(-c2nc(NC(=O)c3nn(C)cc3[N+](=O)[O-])sc2C)cc1C`: the inhibition was 33.4%.

Turning to `CC[n+]1c(/C=C2\Sc3ccccc3N2C)ccc2cccc(C)c21`, the inhibition was 70.3% (active). Then `COc1ccccc1/C=C1\S/C(=N/NC(=O)c2cccc(Br)c2)NC1=O`, with -30.6%; and `Cc1oc2c(c1C(=O)NCc1cccnc1)C(=O)c1ccccc1C2=O`, with 97.7% (active). Regarding `O=C(CCl)Nc1ccccc1C(=O)NCc1ccccc1`, the inhibition was -4%. Then `COc1ccc(-n2c(C)c([N+](=O)[O-])c3ccc(O)c(CN(C)C)c32)cc1`, with 84.4% (active); and `O=[N+]([O-])c1ccc(N2CCN(c3ccccc3)CC2)nc1`, with -49.6%. Regarding `O=C(/C(=C/c1ccc(Cl)cc1)c1nc2ccccc2[nH]1)c1cccs1`, the inhibition was 106% (active). Take `O=[N+]([O-])c1ccc(O)c(Nc2ncnc3ccccc23)c1`: the inhibition is 4.9%.

Consider `CC(=O)Nc1ccc2nc(NC(=O)c3ccc([N+](=O)[O-])s3)sc2c1`, for which the inhibition was 19.3%.

For `COc1ccc(CN(C)C(=O)c2cc(-c3ccc(C)cc3C)nc3ccccc23)c(OC)c1OC`, the inhibition was -3.9%. Consider `c1ccc2c(c1)ncn2-c1ccc(-c2ccnc(-c3ccncc3)n2)cc1`, for which the inhibition was 59.7% (active). Consider `Cc1ccc(NC(=O)/C=C/c2ccc([N+](=O)[O-])s2)c(C)c1`, for which the inhibition is 100% (active). The figure for `FC(F)(F)c1cnc(NNC(=S)Nc2ccccc2Cl)c(Cl)c1` is -6.8%; for `c1csc(CCNc2ncnc3sc4c(c23)CCC4)c1` it is 62.9% (active); for `CCN(CC)C(=O)c1oc2ccc(S(=O)(=O)N3CC(C)CC(C)C3)cc2c1C` (centres undefined) it is 31.2%. For the molecule `O=C(COc1ccc(Br)cc1Cl)NC(=S)N1CCc2ccccc21`, the inhibition is 104% (active). As to `COc1cc(/C=C2\SC(=S)N(CCC(=O)Nc3ccccc3)C2=O)cc(OC)c1OC`, the inhibition was 6.8%.

As to `Cc1ccc(C)c(Oc2cc(NC(=O)CCCn3nc(C)c([N+](=O)[O-])c3C)cc([N+](=O)[O-])c2)c1`, the inhibition was -13.6%.

Consider `COc1ccccc1CN(Cc1nc2ccccc2c(=O)[nH]1)S(=O)(=O)c1ccc2ccccc2c1`, for which the inhibition was 92.1% (active). For the molecule `CCc1ccc(S(=O)(=O)Nc2cc(SCC(=O)O)c(O)c3ccccc23)cc1`, the inhibition was 8%. In the case of `Cc1nc(N2CCN(c3ccccc3O)CC2)c2c(-c3ccccc3)csc2n1`, the inhibition was -13.5%.

`COc1ccc(OC)c(NC(=O)CSc2ncnc3c2cnn3-c2ccccc2Cl)c1`: the inhibition is 36.9%.

For `C/C(Cn1nnc([N+](=O)[O-])n1)=N\NC(=O)c1ccc(Cl)c(Cl)c1`, the inhibition is 31.3%. In the case of `CSC(=S)N/N=C(\C)c1ccc(Br)cc1`, the inhibition is 11.8%.

On to `COc1cc(OC)nc(-n2ncc(Br)c(Br)c2=O)n1`, for which the inhibition was 105% (active). As for `CCOC(=O)N1CCN(C(=O)C2CCCN(Cc3nc(-c4ccc(Cl)cc4)oc3C)C2)CC1` (centres undefined), the inhibition is 56.2% (active). Take `O=C(CCl)Nc1ccc(Sc2ccc(NC(=O)CCl)cc2)cc1`: the inhibition is 81.3% (active).

Consider `Cc1ccc(-n2c(C)cc(/C=c3/sc4nc5ccccc5n4c3=O)c2C)cc1`, for which the inhibition is -32%. Then `O=C(Nc1ccccc1C(=O)O)c1cccc(NS(=O)(=O)c2ccc(Br)cc2)c1`, with 55.5% (active); and `C/C(=N\NC(=O)c1c(C)nc2ccccn12)c1ccc(O)cc1O`, with 69.2% (active). For `Cc1ncoc1C(=O)NC1CCCc2c1cnn2-c1ccc(C(C)(C)C)cc1` (centres undefined), the inhibition is 74.7% (active). Turning to `O=C(Nc1nnc(-c2ccccc2)o1)c1ccc(Cl)cc1`, the inhibition was 104% (active).

Take `Cc1csc2ncnc(NC3CCN(Cc4ccccc4)CC3)c12`: the inhibition was 32.1%.

In the case of `O=C(COC(=O)/C=C/C(=O)OCC(=O)Nc1ccccc1F)Nc1ccccc1F`, the inhibition was 33.2%. For `COc1cc(/C=C2/CCC/C(=C\c3cc(O)c(OC)c(Cl)c3)C2=O)cc(Cl)c1O`, the inhibition is 108% (active). Take `COc1ccc(/C=C2/SC(=S)N(CCC(=O)O)C2=O)cc1`: the inhibition was 36%.

Regarding `O=C(Nc1ccc(F)cc1)c1nn(-c2ccccc2)c(=O)cc1Cl`, the inhibition is -30.5%.

With `COc1ccc(/C=C2\CN(Cc3ccccc3)C/C(=C\c3ccc(OC)c(O)c3)C2=O)cc1O`, the inhibition was 77.4% (active). Then `Cc1ccc(N(C(=O)CCl)C(C(=O)NC2CCCCC2)c2cccnc2)cc1C` (centres undefined), with 79.9% (active). For the molecule `O=C(CSc1nc2ccccc2c(=O)[nH]1)Nc1ccccc1C(F)(F)F`, the inhibition is 21.5%. With `Cc1ccccc1OCc1nc2ccccc2c(=O)n1/N=C/c1cn[nH]c1-c1ccc(Br)cc1`, the inhibition is 3.5%.

Take `Cn1cccc1Cc1nnc(SCC(=O)Nc2ccc(Cl)cc2)n1-c1ccc(F)cc1`: the inhibition was 42%.

In the case of `CCOC(=O)C1=C(Cc2ccc(F)cc2)C(=O)c2ccccc2C1=O`, the inhibition was 90.8% (active).

For `C/C(=N\NC(=O)c1nnn(-c2nonc2N)c1CN1CCCCC1)c1ccccc1O`, the inhibition is 64.6% (active).

In the case of `COc1ccc(-n2cnc3ccccc32)cc1`, the inhibition was 53.9% (active).

For the molecule `CCCCc1c(C)c(C#N)c2[nH]c3ccccc3n2c1=O`, the inhibition is 44.9%.

Take `Cc1c(C)c2ccc(OCC(=O)Nc3ccccn3)c(C)c2oc1=O`: the inhibition is 76.2% (active).

As for `Cc1ccc(S(=O)(=O)Nc2ccc(Br)cc2/C=N/n2cnnc2)cc1`, the inhibition was 47.3%.

`N#Cc1cccc(NC(=O)COC(=O)c2ccccc2C(=O)c2ccc(Cl)c([N+](=O)[O-])c2)c1`: the inhibition was 83.2% (active). For `O=C(NCCCSc1ccccc1)c1cc(Br)ccc1O`, the inhibition is 69.9% (active). For the molecule `N=C1S/C(=C\c2ccco2)C(=O)N1c1nccs1`, the inhibition was 105% (active). In the case of `COc1ccc(CCNC(=O)C(C)n2nc(C)c3c(C)n(-c4ccc(C)cc4)nc3c2=O)c(OC)c1` (centres undefined), the inhibition was 56.1% (active).

With `Cc1cc(C)cc(NC(=O)CSc2nnc(Cc3cccn3C)n2-c2ccc(F)cc2)c1`, the inhibition was 59.6% (active). As to `Clc1ccc(CSc2nnc(-c3ccncc3)o2)cc1`, the inhibition was 60.2% (active). Regarding `O=[N+]([O-])c1ccc(Oc2ccc(F)cc2Br)c2ccncc12`, the inhibition is 66.6% (active). As for `COc1ccc(NC(=O)COC(=O)/C=C/C(=O)OCC(=O)Nc2ccc(OC)c(Cl)c2)cc1Cl`, the inhibition was 17.7%. The figure for `O=[N+]([O-])c1cc(Cl)cc(/C=N/NC(=S)Nc2cc(S(=O)(=O)N3CCOCC3)ccc2Cl)c1O` is 49.1%.

As for `CC1(C)N=C(N)N=C(N)N1c1ccc(OCCCOc2ccccc2)c(Cl)c1`, the inhibition was 59.9% (active).

Consider `CCOc1ccc(C(=O)/C=C/c2cc(OC)c(OC)c(OC)c2)cc1`, for which the inhibition was 9.7%. `COc1cc(NC(=O)c2cc3ccccc3cc2O)c(OC)cc1Cl`: the inhibition is 47.5%. Turning to `COc1cccc(-n2nc(C#N)c(Cl)cc2=O)c1`, the inhibition is 45.7%. In the case of `O=S(=O)(Nc1nc2ccccc2nc1N1CCN(c2ccccc2F)CC1)c1ccc(Cl)cc1`, the inhibition was 86.2% (active). Then `Cc1ccc(-c2nn(-c3ccccc3)cc2NC(=O)CCl)cc1`, with -28.6%. As to `Cc1c(C(=O)OCC(=O)c2c(N)n(CC(C)C)c(=O)n(C)c2=O)oc2ccccc12`, the inhibition was 26.4%. As to `CSc1nc2ccc(NS(=O)(=O)c3ccc4c(c3)OCCO4)cc2s1`, the inhibition was 100% (active).

For `CC(C)Cc1ccc(S(=O)(=O)Nc2ccccn2)cc1`, the inhibition was 15.7%. Regarding `O=C(Nc1ccc(Cl)cc1)c1cccc(N2C(=O)C3C4CCC(C4)C3C2=O)c1` (centres undefined), the inhibition is 3.3%. As for `N#CC(c1cccc(Cl)c1)c1ccc2c(C(F)(F)F)cc(C(F)(F)F)nc2n1` (centres undefined), the inhibition was 55.7% (active).

For `COc1cccc(-c2coc3c(C)c4oc(=O)c(CCC(=O)O)c(C)c4cc23)c1`, the inhibition is 69.3% (active). Then `Cc1ccc(C(=O)N/N=C/c2ccc([N+](=O)[O-])s2)cc1`, with 66.9% (active); and `COc1cc(OC)c(OC)cc1/C=C1\CC(C)C/C(=C\c2cc(OC)c(OC)cc2OC)C1=O` (centres undefined), with 32.3%; and `O=C(N/N=C/c1ccccn1)c1sc2ccccc2c1Cl`, with 85.8% (active).

For `Cc1ccc(C(C)C)c(OCc2ccc(C(=O)N/N=C/c3ccc(C(=O)O)cc3)cc2)c1`, the inhibition was 64.9% (active).

For `CC(=O)c1ccc(N2CCN(S(=O)(=O)c3ccc4c(c3)CC(C)N4C(=O)C3CC3)CC2)cc1` (centres undefined), the inhibition is 23.2%. In the case of `N#Cc1ccc(C(=O)Nc2nc(-c3cccs3)c(C(=O)C(F)(F)F)s2)cc1`, the inhibition was 70% (active). Then `CC(=O)c1cn(CCOc2cc(C)ccc2C)c2ccccc12`, with 60.4% (active); and `COc1ccc(OC)c(CCNC(=O)c2ccc3c(=O)[nH]c4c(C(=O)NC(C)C)sc(=S)n4c3c2)c1`, with 35.7%.

For the molecule `COc1ccc(C(=O)Nc2ccc(-c3ccc(C)o3)cc2)cc1S(=O)(=O)N1CCOCC1`, the inhibition was 66.1% (active).

Take `CC(C)CC(=O)/C(=C\c1ccc(Cl)cc1Cl)n1cncn1`: the inhibition is 64.5% (active). As for `Cc1ccc(S(=O)(=O)Nc2cccc3ncccc23)s1`, the inhibition is 96.4% (active).

The inhibition is the change of the read-out against control, counted positive when it falls.

The record behind these values is PubChem BioAssay AID1852 (Sanford-Burnham Center for Chemical Genomics, 2009).
